Experimental data reported in the supplement of paper PMC3545927.
Some of the results follow. How many sequences the whole screen found active is unknown.

Target: furin, P09958
Assay: furin cleavage Z-score vs untreated control; higher = more cleavage, active = 3.5 or more, inactive = 1 or less, 8 variable residues between constant flanks
Summary of the method: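 Purified furin cleaved 8-mer peptides that were fused to a cDNA oligonucleotide and held on magnetic beads by their N-terminus. Each 0.01 ml reaction used a 1:10 enzyme:substrate ratio in 50 mM HEPES pH 7.5 with CaCl2 and NaCl and ran 7.5, 15 or 30 min. Released DNA was adapter-tagged by PCR and sequenced, and read counts gave abundance. The cleavage Z-score came from log counts against furin-free reactions, lowess-adjusted and scaled by median absolute deviation.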

Chain of furin, P09958 (P09958 whole entry): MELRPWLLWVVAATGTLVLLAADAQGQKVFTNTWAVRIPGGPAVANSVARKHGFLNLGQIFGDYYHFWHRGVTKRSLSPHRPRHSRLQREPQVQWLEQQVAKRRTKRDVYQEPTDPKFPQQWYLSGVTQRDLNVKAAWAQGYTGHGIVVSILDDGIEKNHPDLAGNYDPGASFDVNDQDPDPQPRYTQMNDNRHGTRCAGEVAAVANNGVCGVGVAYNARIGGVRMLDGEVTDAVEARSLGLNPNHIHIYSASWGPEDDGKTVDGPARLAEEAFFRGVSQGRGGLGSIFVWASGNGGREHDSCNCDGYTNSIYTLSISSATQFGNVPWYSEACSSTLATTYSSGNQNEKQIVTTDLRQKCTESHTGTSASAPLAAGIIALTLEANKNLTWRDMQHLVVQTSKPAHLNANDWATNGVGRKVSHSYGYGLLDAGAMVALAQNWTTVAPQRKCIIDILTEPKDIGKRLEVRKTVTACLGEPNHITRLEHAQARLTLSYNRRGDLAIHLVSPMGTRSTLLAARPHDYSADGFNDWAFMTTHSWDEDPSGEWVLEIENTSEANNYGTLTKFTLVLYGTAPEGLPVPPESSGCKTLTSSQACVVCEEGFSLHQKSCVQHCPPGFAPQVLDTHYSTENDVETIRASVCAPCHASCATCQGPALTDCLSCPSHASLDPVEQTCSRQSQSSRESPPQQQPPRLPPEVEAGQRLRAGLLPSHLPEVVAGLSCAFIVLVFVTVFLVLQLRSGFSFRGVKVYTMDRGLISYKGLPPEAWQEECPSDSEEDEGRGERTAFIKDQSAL

Sequence | furin cleavage Z-score (7.5 min) | furin cleavage Z-score (15 min) | furin cleavage Z-score (30 min)
CASTVRSLRSAGNASASA [FS-566] | 2.72 | 4.24 (active) | 4.81 (active)
CAIKKRSLRSAGNASASA [FS-1345] | 6.68 (active) | 5.55 (active) | 5.16 (active)
CASTPCSAHSAGNASASA [HC2577] | -0.571 (inactive) | 0.484 (inactive) | 1.4
CARRRKSASDAGNASASA [FS-2074] | -0.354 (inactive) | -0.175 (inactive) | 0.845 (inactive)
CAEVPCHRPIAGNASASA [HC2404] | 0.502 (inactive) | -0.467 (inactive) | 1.19
CAVVCCSQSYAGNASASA [HC2062] | 1.31 | 2.95 | 0.942 (inactive)
CALSHRSKRSAGNASASA [FS-1031] | 12.7 (active) | 12.6 (active) | 11.4 (active)
CARTHRSKRSAGNASASA [FS-957] | 11.6 (active) | 11.5 (active) | 8.26 (active)
CARRRRDHHMAGNASASA [FS-1838] | 7.82 (active) | 8.82 (active) | 7.36 (active)
CARRRRDLGGAGNASASA [FS-1866] | 3.6 (active) | 2.23 | 1.75
CARRRRRPGGAGNASASA [FS-3065] | -0.191 (inactive) | -1.18 (inactive) | -0.53 (inactive)
CARRRGDSRGAGNASASA [HC732] | -0.828 (inactive) | -0.656 (inactive) | -0.847 (inactive)
CARRRRDTHFAGNASASA [FS-2785] | 8.52 (active) | 11.4 (active) | 10.2 (active)
CARRRKDDYAAGNASASA [FS-2073] | 0.651 (inactive) | 0.661 (inactive) | -1.05 (inactive)
CARRRRDLQAAGNASASA [FS-2075] | 8.41 (active) | 10.5 (active) | 8.73 (active)
CARHRRILQAAGNASASA [FS-2025] | -0.809 (inactive) | 0.0867 (inactive) | -0.324 (inactive)

Sequence | furin cleavage Z-score (7.5 min) | furin cleavage Z-score (15 min) | furin cleavage Z-score (30 min)
CAVVCCSHSYAGNASASA [HC2055] | 1.14 | -0.432 (inactive) | 0.703 (inactive)
CAGEECSQHLAGNASASA [HC1676] | 0.0385 (inactive) | 1.42 | -0.903 (inactive)
CARRRRDLGSAGNASASA [FS-2517] | 10.6 (active) | 10 (active) | 9.26 (active)
CANEITLTHPAGNASASA [HC977] | -0.433 (inactive) | 0.337 (inactive) | 0.088 (inactive)
CAVNSWLGNIAGNASASA [HC1573] | 1.52 | 0.0684 (inactive) | -1.01 (inactive)
CARPPLGNWFAGNASASA [HC432] | 1.77 | 0.979 (inactive) | -0.0677 (inactive)
CALSKRKKRKAGNASASA [FS-827] | 8.35 (active) | 9.52 (active) | 8.96 (active)
CANKKRKARWAGNASASA [FS-1238] | 6.93 (active) | 7.47 (active) | 9.18 (active)
CAWEKRSRGQAGNASASA [FS-2625] | -0.652 (inactive) | -0.795 (inactive) | -0.906 (inactive)
CANKKRGGTAAGNASASA [WN4] | -1.48 (inactive) | -0.337 (inactive) | -0.0754 (inactive)
CARKERRKHKAGNASASA [FS-2959] | -0.0944 (inactive) | -0.106 (inactive) | 0.503 (inactive)
CAQWARYARWAGNASASA [FS-484] | -0.0806 (inactive) | 1.37 | 2.8
CAKRKRWTGQAGNASASA [FS-2478] | 1 | 4.62 (active) | 4.37 (active)
CAAKERLKRKAGNASASA [FS-213] | 9.07 (active) | 9.78 (active) | 9.62 (active)
CADPKRTIGQAGNASASA [FS-1982] | 0.168 (inactive) | -0.891 (inactive) | -1.67 (inactive)
